# Activity calls are given as the source filed them.
# Key:
# [1] = target: Albumin (Bos taurus) (UniProt P02769); test: compounds binding labelled BSA control protein – biochemical, small-molecule microarray, Alexa647 label, 635/667 nm fluorescence, artefact control for SMM control protein annotation, profiling panel (AID 1118); details: BSA-A647 binding, fluorescence 635 nm, higher = more signal;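 note: score merges 667 nm emission intensity and signal-to-noise per printed compound spot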
# [2] = probe aXIP binding to arrayed compounds – biochemical, NeuroSMM set, 635/667 nm fluorescence, primary screen (AID 1119); details: small-molecule microarray, higher = more signal, called active from +8 up or from −8 down;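 note: probe is the protein aXip251-270 applied at 1 µg/mL to compound-printed slides; binding of probe to printed compounds measured as 667 nm fluorescence plus signal to noise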
# [3] = probe aNOTCH3 binding on compound microarray – biochemical, small-molecule microarray, 635/667 nm fluorescence, primary screen (AID 1120); details: higher = more signal;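 note: probe is a biotin-tagged antibody raised against NOTCH3 rather than NOTCH3 protein; score merges spot fluorescence near 667 nm with spot signal to noise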
# [4] = probe aNOTCH2 binding on compound microarray – biochemical, small-molecule microarray, 635/667 nm fluorescence, primary screen (AID 1121); details: higher = more signal;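 note: score merges feature fluorescence read at 667 nm with its signal to noise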
# [5] = target: Carbonic anhydrase 2 (Homo sapiens) (UniProt P00918); test: compounds binding carbonic anhydrase 2 – biochemical, small-molecule microarray, Alexa647-labelled CAII, profiling panel (AID 1122); details: CAII-A647 binding fluorescence, higher = more signal
# [6] = COS7 lysate on small-molecule microarray, probe aHis, 635 nm (AID 1123); details: COS7 cell lysate, fluorescence, higher = more signal;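 note: z-score combines 667nm fluorescence intensity with signal-to-noise per printed compound spot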
# [7] = probe aLAP1 signal on lysate-treated microarray – cell lysate, small-molecule microarray, COS7 lysate, primary screen (AID 1124); details: probe aLAP1, fluorescence, higher = more signal;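 note: lysate comes from COS7 cells expressing LAP1 and is applied at 0.3 µg/mL; score merges spot fluorescence near 667 nm with signal-to-noise over triplicate slides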
# [8] = test system: Sam68 (KHDRBS1); test: compounds binding KHDRBS1 protein – biochemical, small-molecule microarray, 635 nm fluorescence, primary screen (AID 1125); details: higher = more signal;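 note: score merges 667 nm channel intensity with signal to noise over triplicate slides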
# [9] = test system: Chordin-like protein 2 (CHRDL2); test: compounds binding chordin-like 2 – biochemical, small-molecule microarray, 635 nm fluorescence, primary screen (AID 1126); details: fluorescence 635 nm, higher = more signal;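 note: printed compound slides probed with Chrdl2 protein at 4 µg/mL for 1 h at 4 C; score merges 667 nm emission intensity with signal to noise over three replicate slides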
# [10] = target: Concanavalin-A (Canavalia ensiformis) (UniProt P02866); test: compounds binding concanavalin A lectin – biochemical, small-molecule microarray, Alexa647 label, 635 nm, artefact control for SMM control protein annotation, primary screen (AID 1127); details: ConA-A647 binding fluorescence, higher = more signal;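 note: z combines 667 nm emission intensity with signal-to-noise across three replicate slides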
# [11] = compounds binding Alexa647 anti-His antibody – biochemical, small-molecule microarray, 635 nm fluorescence, artefact control for SMM control protein annotation, primary screen (AID 1128); details: higher = more signal;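 note: score merges feature fluorescence with signal-to-noise for each printed compound spot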
# [12] = test system: Human papillomavirus type 1a E7 protein (residues 1-88); test: HPV1a E7 small-molecule binders, primary screen, biochemical, small-molecule microarray, residues 1-88, 635 nm (AID 1129); details: small-molecule microarray binding, fluorescence 635 nm; higher = more signal
# [13] = target: Focal adhesion kinase 1 (Homo sapiens) (UniProt Q05397); test: PTK2 protein binding on printed compound slides – biochemical, small-molecule microarray, 635/667 nm fluorescence, BSA, DTT, primary screen (AID 1130); details: 635 nm fluorescence, higher = more signal;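 note: composite of spot emission at 667 nm and signal to noise over triplicate slides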
# [14] = test system: Fibrinogen (Alexa647-labelled); test: Alexa647-fibrinogen binding to printed small molecules – biochemical, small-molecule microarray, 635/667 nm fluorescence, artefact control for SMM control-protein annotation, profiling panel (AID 1131); details: fibrinogen-A647 binding fluorescence, higher = more signal;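 note: z-score merges 667 nm fluorescence with per-spot signal-to-noise over triplicate slides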
# [15] = target: Follistatin (Homo sapiens) (UniProt P19883); test: FST protein binding to printed compounds – biochemical, small-molecule microarray, 635/667 nm fluorescence, primary screen (AID 1132); details: 635 nm fluorescence, higher = more signal
# [16] = target: Fibroblast growth factor 2 (Homo sapiens) (UniProt P09038); test: basic fibroblast growth factor binding to printed compounds – biochemical, small-molecule microarray, 635/667 nm fluorescence, primary screen (AID 1133); details: FGF2, fluorescence 635/667, higher = more signal
# [17] = JC-1 mitochondrial potential readout, lung cancer cells – cell-based, A549, JC-1 fluorescence, basal, 24 h, 100 nL, profiling panel (AID 1138); details: higher = more signal;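 note: A549 lung adenocarcinoma cells under basal conditions with no added stimulus; test concentration not given here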
# [18] = test system: Lefty1; test: Lefty1 protein binding to printed compounds – biochemical, small-molecule microarray, 635/667 nm fluorescence, primary screen (AID 1139); details: fluorescence 635/667, higher = more signal
# [19] = test system: wheat germ agglutinin (Triticum aestivum), Alexa647-labelled; test: Alexa647-WGA lectin binding to printed small molecules – biochemical, small-molecule microarray, 635/667 nm fluorescence, artefact control for SMM control-protein annotation, profiling panel (AID 1140); details: WGA-A647 binding, 635 nm fluorescence, higher = more signal;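 note: score merges 667 nm feature emission with signal to noise over triplicate slides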
# [20] = target: Luciferin 4-monooxygenase (Photinus pyralis) (UniProt P08659); test: inhibition of purified Photinus pyralis luciferase – biochemical, luminescence, purified enzyme, 2006 set, primary screen (AID 1141); details: purified firefly luciferase, SteadyGlo luminescence, 30 min; higher = more signal, called active from +8 up or from −8 down;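 note: cell-free assay with purified firefly luciferase at 100 ng per well in PBS; test concentration not given here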
# Chain of Luciferin 4-monooxygenase (Photinus pyralis) (P08659 whole entry, looked up): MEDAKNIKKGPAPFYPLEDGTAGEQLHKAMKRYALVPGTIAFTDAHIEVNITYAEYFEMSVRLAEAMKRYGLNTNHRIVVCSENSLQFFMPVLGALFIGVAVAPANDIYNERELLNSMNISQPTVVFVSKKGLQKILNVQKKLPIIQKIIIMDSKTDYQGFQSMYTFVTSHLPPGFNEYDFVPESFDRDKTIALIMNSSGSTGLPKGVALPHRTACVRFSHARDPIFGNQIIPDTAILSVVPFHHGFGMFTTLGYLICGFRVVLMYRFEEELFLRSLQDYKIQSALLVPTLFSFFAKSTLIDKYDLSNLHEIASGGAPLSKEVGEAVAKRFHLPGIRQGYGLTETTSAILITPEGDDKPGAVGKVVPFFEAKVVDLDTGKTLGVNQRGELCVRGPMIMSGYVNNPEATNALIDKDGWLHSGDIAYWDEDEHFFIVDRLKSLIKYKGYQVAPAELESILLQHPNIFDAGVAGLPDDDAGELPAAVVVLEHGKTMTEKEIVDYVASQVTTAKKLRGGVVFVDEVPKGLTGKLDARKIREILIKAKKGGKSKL
# Chain of Concanavalin-A (Canavalia ensiformis) (P02866 whole entry, looked up): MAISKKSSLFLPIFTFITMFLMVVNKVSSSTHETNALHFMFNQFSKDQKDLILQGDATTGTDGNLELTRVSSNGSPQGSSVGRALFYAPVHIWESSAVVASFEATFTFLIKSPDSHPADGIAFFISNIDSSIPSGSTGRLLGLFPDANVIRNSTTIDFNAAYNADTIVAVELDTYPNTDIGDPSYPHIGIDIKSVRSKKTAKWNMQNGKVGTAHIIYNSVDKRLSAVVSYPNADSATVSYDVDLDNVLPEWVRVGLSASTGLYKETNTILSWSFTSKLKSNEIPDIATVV
# Chain of Focal adhesion kinase 1 (Homo sapiens) (Q05397 whole entry, looked up): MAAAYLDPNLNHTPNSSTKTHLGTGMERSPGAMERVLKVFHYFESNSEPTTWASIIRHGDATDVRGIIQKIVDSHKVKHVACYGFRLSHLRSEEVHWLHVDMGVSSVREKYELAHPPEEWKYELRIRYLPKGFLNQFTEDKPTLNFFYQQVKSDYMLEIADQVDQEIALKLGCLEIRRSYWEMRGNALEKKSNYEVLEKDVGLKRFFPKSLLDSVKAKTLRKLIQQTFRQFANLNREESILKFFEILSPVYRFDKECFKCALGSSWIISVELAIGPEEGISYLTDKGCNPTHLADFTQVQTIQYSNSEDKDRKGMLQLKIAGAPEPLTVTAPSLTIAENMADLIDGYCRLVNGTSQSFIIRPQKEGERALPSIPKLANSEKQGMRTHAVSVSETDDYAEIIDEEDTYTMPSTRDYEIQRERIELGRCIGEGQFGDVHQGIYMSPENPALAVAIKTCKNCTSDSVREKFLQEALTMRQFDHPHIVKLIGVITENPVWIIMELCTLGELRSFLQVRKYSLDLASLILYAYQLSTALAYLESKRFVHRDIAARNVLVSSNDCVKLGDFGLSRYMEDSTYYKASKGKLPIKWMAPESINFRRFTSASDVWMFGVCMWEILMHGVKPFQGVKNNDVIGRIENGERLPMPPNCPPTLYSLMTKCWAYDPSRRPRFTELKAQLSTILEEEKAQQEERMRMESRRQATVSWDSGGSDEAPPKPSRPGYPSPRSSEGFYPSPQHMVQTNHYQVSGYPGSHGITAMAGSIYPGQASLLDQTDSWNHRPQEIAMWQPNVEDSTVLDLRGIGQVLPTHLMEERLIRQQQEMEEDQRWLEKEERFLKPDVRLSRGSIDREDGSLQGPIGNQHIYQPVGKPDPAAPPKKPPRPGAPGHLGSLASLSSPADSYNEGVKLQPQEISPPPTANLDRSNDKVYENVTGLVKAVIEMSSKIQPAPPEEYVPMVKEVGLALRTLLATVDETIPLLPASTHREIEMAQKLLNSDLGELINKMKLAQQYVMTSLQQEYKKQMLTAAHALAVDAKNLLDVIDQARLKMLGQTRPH
# Chain of Fibroblast growth factor 2 (Homo sapiens) (P09038 whole entry, looked up): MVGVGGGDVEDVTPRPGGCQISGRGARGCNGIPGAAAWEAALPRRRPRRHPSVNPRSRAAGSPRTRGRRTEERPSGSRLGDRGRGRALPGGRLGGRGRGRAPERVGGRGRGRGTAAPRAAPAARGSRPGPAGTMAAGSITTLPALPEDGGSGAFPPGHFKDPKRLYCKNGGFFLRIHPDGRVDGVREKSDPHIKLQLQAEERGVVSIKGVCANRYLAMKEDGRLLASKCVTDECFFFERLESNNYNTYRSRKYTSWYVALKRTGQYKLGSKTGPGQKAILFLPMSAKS
# Chain of Albumin (Bos taurus) (P02769 whole entry, looked up): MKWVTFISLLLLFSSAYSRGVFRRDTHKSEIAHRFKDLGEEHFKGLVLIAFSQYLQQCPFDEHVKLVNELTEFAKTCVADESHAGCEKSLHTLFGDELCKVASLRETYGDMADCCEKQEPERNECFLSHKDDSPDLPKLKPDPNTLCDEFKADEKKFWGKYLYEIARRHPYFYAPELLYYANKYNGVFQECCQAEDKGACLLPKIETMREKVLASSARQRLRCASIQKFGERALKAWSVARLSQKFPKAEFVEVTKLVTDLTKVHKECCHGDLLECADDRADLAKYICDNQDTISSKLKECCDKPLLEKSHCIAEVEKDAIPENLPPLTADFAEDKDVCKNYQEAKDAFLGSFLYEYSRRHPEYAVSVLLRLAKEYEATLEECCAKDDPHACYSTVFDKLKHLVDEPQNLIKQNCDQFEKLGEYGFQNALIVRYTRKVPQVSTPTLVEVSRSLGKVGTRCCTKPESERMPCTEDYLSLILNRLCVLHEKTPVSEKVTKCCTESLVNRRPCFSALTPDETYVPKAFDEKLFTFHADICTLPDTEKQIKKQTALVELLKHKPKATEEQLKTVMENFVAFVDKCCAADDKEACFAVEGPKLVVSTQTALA
# Chain of Follistatin (Homo sapiens) (P19883 whole entry, looked up): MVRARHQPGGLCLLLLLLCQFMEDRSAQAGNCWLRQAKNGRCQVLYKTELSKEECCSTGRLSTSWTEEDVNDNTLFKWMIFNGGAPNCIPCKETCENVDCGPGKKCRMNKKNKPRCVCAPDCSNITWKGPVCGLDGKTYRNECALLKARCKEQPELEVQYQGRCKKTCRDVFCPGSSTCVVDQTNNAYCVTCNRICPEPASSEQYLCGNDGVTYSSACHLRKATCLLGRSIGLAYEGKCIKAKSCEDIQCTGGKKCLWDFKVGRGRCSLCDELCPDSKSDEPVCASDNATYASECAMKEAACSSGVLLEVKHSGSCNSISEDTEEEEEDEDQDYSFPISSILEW
Structure (SMILES),composite z-score [1],composite Z-score [2],composite z-score [3],composite z-score [4],composite z-score [5],composite z-score [6],composite z-score [7],composite z-score [8],composite z-score [9],composite z-score [10],composite z-score [11],composite z-score [12],composite z-score [13],composite z-score [14],composite z-score [15],composite z-score [16],z-score [17],composite z-score [18],composite z-score [19],z-score [20]
COc1ccc(COC(=O)NN=C2C[C@@H](O)[C@@H](O)[C@@H]3[C@@H]4C(=O)N(C[C@@H]5CCCO5)C(=O)[C@@H]4CC[C@H]23)cc1,0.533,-0.713 (inactive),0.0562,-0.0811,-0.283,0.121,-0.341,-0.624,0.144,-0.826,-0.156,-0.309,0.0444,-0.269,-1.13,-0.902,-0.252,-1.1,0.128,0.917 (inactive)
CCOC(=O)[C@H](CC(C)C)NC(=O)CCC1CC(OC(=O)NCc2ccc3c(c2)OCO3)CC2(CCCC(COC(=O)NCCOC)O2)O1 (stereo not given in full),-0.398,-0.0756 (inactive),0.0208,-0.166,0.152,0.57,0.0898,0.911,0.293,0.858,0.418,0.758,-0.379,0.942,0.589,0.725,-0.119,0.847,0.609,0.713 (inactive)
COC(=O)[C@H](C)NC(=O)CCC1CC(OC(=O)NCc2ccc3c(c2)OCO3)CC2(CCCC(COC(=O)NCCc3ccc(Cl)cc3)O2)O1 (stereo not given in full),0.293,0.0601 (inactive),0.0129,-0.0974,0.0233,0.043,-0.0478,0.422,1.26,-0.455,1.22,0.377,0.142,0.275,0.758,0.742,-0.928,0.398,0.268,0.839 (inactive)
CON=C(C)CCC(=O)OC[C@H]1O[C@H](C#Cc2ccccc2)C=C[C@@H]1Oc1ccc(C)cc1,0.468,-0.054 (inactive),-0.0111,-0.0751,0.263,0.661,0.232,0.626,0.479,0.491,0.377,0.54,0.122,0.354,0.398,0.344,-0.656,0.569,0.279,-3.61 (inactive)
COC(=O)CC=C[C@@H](C)[C@@H](C=NOC(C)CN1CCCc2nc(C)c(C)cc21)NS(=O)(=O)c1ccc(C)cc1 (stereo not given in full),-0.515,0.964 (inactive),0.033,0.0098,-0.19,0.726,0.416,1.14,0.641,0.0308,2.64,0.549,0.299,0.451,0.789,0.533,0.835,0.765,0.11,0.679 (inactive)
CC(C)CN1CCc2nc(-c3ccccc3)c3c(c2C1)CO[C@@H](C)C3,0.729,-0.548 (inactive),0.0636,0.0341,0.465,0.798,0.0322,1.29,0.53,1.11,0.454,1.16,0.741,0.756,0.785,0.525,0.0232,0.923,0.963,-0.628 (inactive)
COc1ccc(COC(=O)NN=C2C[C@@H](O)[C@@H](O)[C@@H]3[C@@H]4C(=O)N(c5cccc(Oc6ccccc6)c5)C(=O)[C@@H]4CC[C@H]23)cc1,0.64,-0.626 (inactive),0.0793,-0.0665,-0.0831,0.852,-0.0241,-0.546,-0.636,0.433,0.362,-0.476,0.407,0.744,-0.355,-0.603,-0.593,-0.258,0.916,0.911 (inactive)
COC(=O)CC=C[C@@H](C)[C@@H](C=NOC(C)CN1CCCCc2nc(C)c(C)cc21)NS(=O)(=O)c1ccc(C)cc1 (stereo not given in full),-0.636,-0.292 (inactive),0.0949,-0.19,-0.277,-0.065,0.0618,0.0692,1.17,-0.135,0.0454,0.156,0.0646,-0.207,0.927,0.601,-0.297,0.417,0.0721,0.183 (inactive)
